# Test results: PubChem BioAssay (NCATS)
# Inconclusive results are not listed. Active and inactive are the calls of the source. Calls come from the whole dose curve; as a rule, active = well fitted inhibition curve with a large enough effect; inconclusive = small, poorly fitted or top-dose-only effect, or effect the other way; inactive = flat fitted curve, though single readings scatter.
# Target: Ubiquitin carboxyl-terminal hydrolase 2 (Homo sapiens) (UniProt O75604)
# Test: qHTS Validation Assay for Inhibitors of Ubiquitin-specific Protease USP2a Using CHOP2 as the Reporter (AID 463106)
# Settings: USP2a cleavage of CHOP2 reporter, enzymatic; series mostly up to 38.3 µM
# Excerpt: NIH Molecular Libraries Screening Centers Network [MLSCN]
# NIH Chemical Genomics Center [NCGC]
# PI Name: Nicholson, Ben. Progenra Inc, Malvern, PA
# Homeostasis of cellular proteins is maintained through a combination of synthesis and degradation. The pathway that accounts for the majority of protein degradation is the ubiquitin-proteasomal pathway. Ubiquitin (Ub) is highly conserved in all cells and the generation of a multi-Ub chain typically targets proteins for degradation by the proteasome. However, ubiquitination is highly reversible and dynamic. Deubiquitination, the reverse process, is catalyzed through the action of enzymes referred to as isopeptidases or deubiquitinating enzymes (DUBs). This group of enzymes is collectively responsible for maintaining adequate pools of free ubiquitin and regulating the ubiquitination status of cellular proteins. The class of DUBs referred to as the ubiquitin-specific proteases (USP) family functions endoproteolytically to cleave Ub chains from a wide range of protein substrates. USP2a deubiquitinates fatty acid synthase (FASN) which has recently been identified as an emerging oncology target. To identify inhibitors of USP2a a cell-free assay was employed.
# The reporter enzyme chosen is an enterokinase called CHOP2, which is activated when the Ub is cleaved by USP2. The free and now activated reporter can subsequently act on its reporter substrate. […] The assay was developed by Progenra, Inc. and has been licensed for sale by LifeSensors, Inc. as Ub-CHOP2-Reporter-Kit (#PR1101).
# NCGC Assay Protocol Summary:
# The assay buffer, prepared fresh at the day of the assay, contains 20mM Tris-HCl pH 8.0, 2mM CaCl2, 2mM beta-Mercaptoethanol, 0.05% CHAPS. 3ul of 20nM (10nM final) USP2 core, which is stored on ice, is dispensed into a medium-binding black solid Kalypsys 1,536 well plate using the Kalypsys dispenser. The assay plate is then pinned with 23nL compound with the Kalypsys pintool in columns 5-48. The controls are pinned as follows: column 1 two-fold dilutions of 2M NEM in duplicate; column 2 2M NEM (final concentration 38.2mM); column 3&4 DMSO. The assay plate is incubated at RT for 30min. Subsequently, 1.5uL of 100nM (25nM final) Ub-CHOP2 and 1.5uL of 100nM (25nM final) Reporter Substrate (both stored on ice and protected from light) were dispensed into the plate using the Kalypsys dispenser. Plates were read after 60min RT incubation on a ViewLux (Perkin Elmer) plate reader using the following wavelengths Ex 485nm /Em 531nm.
# Data were normalized to the to AC100 inhibition (NEM). Concentration-response curves were fitted to the normalized data and the concentration-response curves were then classified based on curve quality (r2), response magnitude and degree of measured activity. The time zero reading was used to flag fluorescence artifacts.
# Keywords: ubiquitination, deubiquitination, proteases, profluorescent, MLSMR, MLPCN, NIH Roadmap, qHTS, NCGC
# Chain of Ubiquitin carboxyl-terminal hydrolase 2 (Homo sapiens) (O75604 whole entry, looked up): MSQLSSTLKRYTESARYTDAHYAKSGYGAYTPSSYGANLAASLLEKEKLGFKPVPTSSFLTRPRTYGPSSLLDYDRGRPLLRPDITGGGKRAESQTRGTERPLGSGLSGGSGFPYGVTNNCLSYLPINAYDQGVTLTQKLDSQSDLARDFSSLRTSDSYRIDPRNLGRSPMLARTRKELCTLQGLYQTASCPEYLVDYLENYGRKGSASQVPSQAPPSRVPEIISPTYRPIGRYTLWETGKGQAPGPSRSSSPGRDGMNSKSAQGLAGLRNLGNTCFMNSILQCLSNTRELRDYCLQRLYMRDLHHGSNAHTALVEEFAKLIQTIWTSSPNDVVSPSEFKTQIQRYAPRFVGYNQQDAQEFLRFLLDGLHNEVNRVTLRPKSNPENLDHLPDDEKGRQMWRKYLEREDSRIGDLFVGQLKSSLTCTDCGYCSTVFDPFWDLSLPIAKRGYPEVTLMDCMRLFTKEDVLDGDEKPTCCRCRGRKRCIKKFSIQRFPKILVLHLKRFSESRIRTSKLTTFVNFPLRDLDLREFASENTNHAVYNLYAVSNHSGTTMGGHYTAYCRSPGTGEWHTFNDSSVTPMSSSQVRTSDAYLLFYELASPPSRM
row,Structure (SMILES),outcome
1,CN(C)c1cc2c(Nc3ccc4c(cnn4Cc4ccccc4)c3)ncnc2cn1,inactive
2,O=[N+]([O-])c1ccc(-c2nc(-c3ccc(F)cc3)c(-c3ccncc3)[nH]2)cc1,inactive
3,Clc1ccc2c(c1)N=C(N1CCNCC1)c1ccccc1N2,inactive
4,Cc1nn(-c2ccccc2)c(C)c1/C=N/N1CCN(Cc2ccccc2)CC1,inactive
5,C[N+](C)(C)CCO,inactive
6,Cn1cnc2c(NCc3ccccc3)nc(NCCO)nc21,inactive
7,COC(=O)C1=CO[C@@H](O)[C@@H]2C(CO)=CC[C@H]12,inactive
8,CC(C)N(CCC(=O)c1ccc2ccccc2c1)Cc1ccccc1,inactive
9,NC(N)=NCCCCN=C(N)N,inactive
10,O=C1NC(=O)/C(=C/c2ccc3c(c2)OC(F)(F)O3)S1,inactive
11,Brc1ccc([C@H]2CN3CCSC3=N2)cc1,inactive
12,Nc1ncnc2n[nH]c(Nc3ccc(F)cc3)c12,inactive
13,COc1ccccc1N1CCN(CCN2C(=O)CC3(CCCC3)CC2=O)CC1,inactive
14,N[C@@H](Cn1ccc(=O)c(O)c1)C(=O)O,inactive
15,COc1cccc2c1[C@@H]1CN(CCCCn3c(=O)[nH]c4c(sc5ncc(-c6ccccc6)nc54)c3=O)C[C@@H]1CO2,inactive
16,O=C1NC(c2cccc([N+](=O)[O-])c2)=CCN1c1ccccc1O,inactive
17,CCN(CC)CCNC(=O)c1ccc(NS(C)(=O)=O)cc1,inactive
